# Laboratory results taken from PubChem BioAssay (Tox21).
# Several values for one entry are separate records, joined by “and”; a condition that tells them apart may be missing. Equal entries are not always repeated. A number with no mark means an inactive call. Results filed as inconclusive are left out. A call without a number means that no potency is given here. Activity calls are given as the source filed them. Unless noted, calls come from the whole dose curve; as a rule, active = well fitted curve in the direction sought with a large enough effect in the repeat runs; inconclusive = weak or mixed curves; inactive = no such curve, though single readings can be large; an effect the other way counts as inactive or inconclusive.
# Key:
# [1] = qHTS assay to identify small molecule agonists of the estrogen receptor alpha (ER-alpha) signaling pathway in the presence of an antagonist - cell viability counter screen (AID 1259386);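 note: series mostly up to about 92 µM; cells exposed to compounds for 22 h at 37 °C before the viability read; nearly all actives have a fitted effect of over 30% in size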
# Method in brief: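 Viability counter screen using VM7Luc4E2 (full-length ER-alpha, four ERE-luciferase). The cells were treated with compounds alongside ICI-182,780 10.0nM for 22hr, and live-cell protease fluorescence was quantified with CellTiter-Fluor.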
# [2] = molecular target: Progesterone receptor (Homo sapiens) (UniProt P06401); test: qHTS assay to identify small molecule agonists of the progesterone receptor (PR) signaling pathway (AID 1346784; calls by dose curve; note: nearly all actives have a fitted effect of over 30% in size)
# Method in brief: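 Beta-lactamase reporter read-out: after 16 hr compound treatment at 37C and a further 2 hr at room temperature with LiveBLAzer B/G FRET substrate, fluorescence was measured in PR-UAS-bla HEK 293T cells grown in 2% charcoal-stripped serum.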
# [3] = molecular target: Progesterone receptor (Homo sapiens) (UniProt P06401); test: qHTS assay to identify small molecule antagonists of the progesterone receptor (PR) signaling pathway (AID 1346795; active = well fitted inhibition curve with a large enough effect in the signal ratio in the repeat runs, not every such curve was filed as active; the % refers to the signal ratio)
# Method in brief: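 Read-out is fluorescence from the LiveBLAzer B/G FRET substrate, cleaved by a UAS-controlled beta-lactamase in PR-UAS-bla HEK293T cells after 16 hr exposure to compound plus 1 nM promegestone (final), followed by 2 hr at room temperature.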
# [4] = qHTS assay to identify small molecule antagonists of the progesterone receptor (PR) signaling pathway - cell viability counter screen (AID 1346798);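 note: HEK293T PR-UAS-bla cells stimulated with the agonist R5020; series mostly up to about 92 µM; nearly all actives have a fitted effect of over 50% in size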
# Method in brief: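 HEK293T PR-UAS-bla, 2% charcoal-stripped FBS; 4 hr pre-plate; cpd + R5020, 16 h 37C; LiveBLAzer read first; then CellTiter-Glo 30 min RT, luminescence.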
# [5] = qHTS assay to identify small molecule agonists of the progesterone receptor (PR) signaling pathway - cell viability counter screen (AID 1346799; calls by dose curve; note: nearly all actives have a fitted effect of over 45% in size)
# Method in brief: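 Luminescence from CellTiter-Glo, added after the beta-lactamase FRET read in the same wells, gave cytotoxicity in PR-UAS-bla HEK293T cells treated with compounds for 16 hr at 37C.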
# [6] = qHTS assay to identify small molecule antagonists of the TGF-beta/Smad signaling pathway - cell viability counter screen (AID 1346824); note: nearly all actives have a fitted effect of over 50% in size
# Method in brief: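 Cytotoxicity counter-screen run in the same wells as the beta-lactamase Smad reporter read: CellTiter-Glo luminescence after 30 min at room temperature. HEK 293T SBE-bla cells had 5 hr compound exposure at 37 C with TGF-beta1 (0.25 ng/mL stock).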
# [7] = qHTS assay to identify small molecule agonists of the TGF-beta/Smad signaling pathway (AID 1346859; active = well fitted activation curve with a large enough effect in the signal ratio in the repeat runs, not every such curve was filed as active; the % refers to the signal ratio; note: series mostly up to about 77 µM)
# Method in brief: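 SBE-bla HEK 293T, 4,000 cells/well, plated o/n; cpd in DMSO, 5 hr, 37 C/5% CO2; B/G FRET substrate 2 hr RT; ex 405, em 460/530 nm.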
# [8] = molecular target: Thyrotropin-releasing hormone receptor (Homo sapiens) (UniProt P34981); test: qHTS assay to identify small molecule agonists of the thyrotropin-releasing hormone receptor (TRHR) signaling pathway (AID 1346891; calls by dose curve; note: series mostly up to about 58 µM)
# Method in brief: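 Intracellular calcium rise, read as fluorescence every second for 3 min, served as the agonist signal in dye-loaded HEK293 cells expressing TRHR; each compound ran at 15 concentrations in triplicate.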
# [9] = Caspase-3/7 induction in HepG2 cells by small molecules, qHTS assay (AID 1346978); note: nearly all actives have a fitted effect of over 15% in size
# Method in brief: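 Caspase-3/7 induction was measured by Caspase-Glo 3/7 luminescence (30 min, room temperature) after a 17 hr compound exposure of wild-type HepG2 cells seeded at 2,000 per well and pre-incubated 5 hr.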
# [10] = Caspase-3/7 induction in CHO-K1 cells by small molecules, qHTS cell viability counter screen (AID 1346979); note: nearly all actives have a fitted effect of over 35% in size; note: potency is the fitted concentration of half-maximal effect
# Method in brief: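 Cells (CHO-K1, wild type) are plated at 1,500 per well and incubated 5hr. Test compounds in DMSO are then pinned in, followed by 16hr at 37C and 5% CO2. Viability is read by CellTiter-Fluor fluorescence after 1hr.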
# [11] = Caspase-3/7 induction in CHO-K1 cells by small molecules, qHTS assay (AID 1346980); note: nearly all actives have a fitted effect of over 15% in size
# Method in brief: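 Luminescent Caspase-Glo 3/7 read (30min, room temperature) quantified apoptosis induction. Cells were wild-type CHO-K1, treated with compound for 17hr at 37 C and 5% CO2.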
# [12] = Caspase-3/7 induction in HepG2 cells by small molecules, qHTS cell viability counter screen (AID 1346981); note: nearly all actives have a fitted effect of over 30% in size; note: potency is the fitted concentration of half-maximal effect
# Method in brief: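 Viability determined by CellTiter-Fluor fluorescence in HepG2 wells also used for the luminescent Caspase-Glo 3/7 read. Compounds were present for 16 hr at 37 C, 5% CO2 before reagent addition.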
# [13] = molecular target: Nuclear receptor subfamily 1 group I member 2 (Homo sapiens) (UniProt O75469); test: Human pregnane X receptor (PXR) small molecule agonists, qHTS assay (AID 1346982); note: nearly all actives have a fitted effect of over 35% in size; note: potency is the fitted concentration of half-maximal effect
# Method in brief: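 Compound-induced hPXR transactivation of a CYP3A4 luciferase reporter was scored in HepG2 PXR-Luc cells over 24 hr at 37 C, 5% CO2, by luminescence.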
# [14] = molecular target: Acetylcholinesterase (Homo sapiens) (UniProt P22303); test: Acetylcholinesterase (AChE) small molecule antagonists: colormetric cell-based qHTS assay (AID 1347395; calls by dose curve; note: nearly all actives have a fitted effect of over 30% in size; note: potency is the fitted concentration of half-maximal effect)
# Method in brief: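 Colorimetric read-out: DTNB detects thiocholine released when cellular AChE in SH-SY5Y cells hydrolyses acetylthiocholine. Cells attached overnight, received compound for 30 min at 37 C, then substrate mix for 90 min at 37 C.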
# [15] = qHTS assay to identify small molecule agonists of the TGF-beta/Smad signaling pathway - cell viability counter screen (AID 1346829); note: top concentration of the series differs between compounds; nearly all actives have a fitted effect of over 45% in size
# Method in brief: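 After overnight seating at 37 C and 5% CO2, reporter cells got compounds for 5 hr and FRET substrate for 2 hr; cell viability then came from CellTiter-Glo luminescence.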
# [16] = molecular target: Thyrotropin-releasing hormone receptor (Homo sapiens) (UniProt P34981); test: qHTS assay to identify small molecule antagonists of the thyrotropin-releasing hormone receptor (TRHR) signaling pathway (AID 1346877; active = well fitted inhibition curve with a large enough effect in the repeat runs, not every such curve was filed as active; note: potency is the fitted concentration of half-maximal effect)
# Method in brief: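 Following an 18 h incubation at 37 °C and a 2 h calcium dye load, TRHR-HEK293 cells were exposed to compound (5 min, room temperature) and challenged with TRH, 1 nM final.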
# [17] = Human pregnane X receptor (PXR) small molecule agonists, qHTS cell viability counter screen (AID 1346977); note: nearly all actives have a fitted effect of over 50% in size; note: potency is the fitted concentration of half-maximal effect
# Method in brief: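 PXR-Luc HepG2, 2,000 cells/well, 5% charcoal-stripped FBS; 5hr settle; cpd 24hr, 37C/5% CO2; CellTiter-Fluor at 23hr, read 1hr later (fluorescence).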
# [18] = molecular target: Nuclear receptor subfamily 1 group I member 2 (Rattus norvegicus) (UniProt Q9R1A7); test: Rat pregnane X receptor (rPXR) activation by small molecules, qHTS assay (AID 1346983); settings: rPXR luciferase reporter cells, One-Glo luminescence, 24 h; active compounds read high; note: nearly all actives have a fitted effect of over 20% in size
# Method in brief: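 Luminescent readout (One-Glo luciferase, 30 min room temperature) followed 24 hr compound treatment at 37 C of rPXR cells plated 2,000 per well and preincubated 5hr; qHTS format with compounds delivered in DMSO.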
# [19] = molecular target: Nuclear receptor subfamily 1 group I member 2 (Homo sapiens) (UniProt O75469); test: CYP3A4 induction through human pregnane X receptor (PXR) by small molecules, qHTS assay (AID 1346984); note: nearly all actives have a fitted effect of over 40% in size
# Method in brief: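 Readings come from a luciferase reporter: DPX-2 cells, which are HepG2 cotransfected with PXR and a CYP3A4-promoter construct, were exposed to test compounds for 24 h at 37C before One-Glo detection.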
# [20] = molecular target: Nuclear receptor subfamily 1 group I member 2 (Homo sapiens) (UniProt O75469); test: Human pregnane X receptor (PXR) activation by small molecules, qHTS assay (AID 1346985); note: nearly all actives have a fitted effect of over 40% in size
# Method in brief: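 DPX-2 cells (HepG2 co-transfected with a PXR response element and a CYP3A4-promoter luciferase construct) were seeded at 2,000 per well, rested 5 hr at 37C, then exposed to DMSO-dissolved compounds for 24 hr. Activation was read as luciferase luminescence.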
# Nuclear receptor subfamily 1 group I member 2 (Homo sapiens), sequence (O75469 whole entry, looked up): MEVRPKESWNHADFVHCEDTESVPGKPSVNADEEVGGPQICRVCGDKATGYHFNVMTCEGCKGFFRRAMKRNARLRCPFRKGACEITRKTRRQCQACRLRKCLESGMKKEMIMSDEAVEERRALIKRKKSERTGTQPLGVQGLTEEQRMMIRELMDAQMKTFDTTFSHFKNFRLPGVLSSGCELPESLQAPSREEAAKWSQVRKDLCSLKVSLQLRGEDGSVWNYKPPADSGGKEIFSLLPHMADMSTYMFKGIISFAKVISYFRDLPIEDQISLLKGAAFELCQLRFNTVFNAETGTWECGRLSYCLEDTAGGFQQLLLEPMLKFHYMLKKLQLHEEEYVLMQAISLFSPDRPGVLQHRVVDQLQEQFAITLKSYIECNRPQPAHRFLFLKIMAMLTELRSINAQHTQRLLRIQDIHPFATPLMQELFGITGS
# Thyrotropin-releasing hormone receptor (Homo sapiens), sequence (P34981 whole entry, looked up): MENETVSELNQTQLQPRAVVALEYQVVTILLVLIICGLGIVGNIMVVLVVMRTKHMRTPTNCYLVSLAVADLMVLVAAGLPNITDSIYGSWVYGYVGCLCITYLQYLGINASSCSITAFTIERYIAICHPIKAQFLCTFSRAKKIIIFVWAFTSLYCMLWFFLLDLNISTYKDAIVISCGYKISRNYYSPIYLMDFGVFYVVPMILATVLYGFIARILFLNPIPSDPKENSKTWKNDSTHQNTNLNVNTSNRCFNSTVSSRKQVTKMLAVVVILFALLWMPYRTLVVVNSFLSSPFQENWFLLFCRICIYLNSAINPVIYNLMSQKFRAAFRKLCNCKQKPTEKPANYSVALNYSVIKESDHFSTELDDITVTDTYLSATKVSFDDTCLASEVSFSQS
# Progesterone receptor (Homo sapiens), sequence (P06401 whole entry, looked up): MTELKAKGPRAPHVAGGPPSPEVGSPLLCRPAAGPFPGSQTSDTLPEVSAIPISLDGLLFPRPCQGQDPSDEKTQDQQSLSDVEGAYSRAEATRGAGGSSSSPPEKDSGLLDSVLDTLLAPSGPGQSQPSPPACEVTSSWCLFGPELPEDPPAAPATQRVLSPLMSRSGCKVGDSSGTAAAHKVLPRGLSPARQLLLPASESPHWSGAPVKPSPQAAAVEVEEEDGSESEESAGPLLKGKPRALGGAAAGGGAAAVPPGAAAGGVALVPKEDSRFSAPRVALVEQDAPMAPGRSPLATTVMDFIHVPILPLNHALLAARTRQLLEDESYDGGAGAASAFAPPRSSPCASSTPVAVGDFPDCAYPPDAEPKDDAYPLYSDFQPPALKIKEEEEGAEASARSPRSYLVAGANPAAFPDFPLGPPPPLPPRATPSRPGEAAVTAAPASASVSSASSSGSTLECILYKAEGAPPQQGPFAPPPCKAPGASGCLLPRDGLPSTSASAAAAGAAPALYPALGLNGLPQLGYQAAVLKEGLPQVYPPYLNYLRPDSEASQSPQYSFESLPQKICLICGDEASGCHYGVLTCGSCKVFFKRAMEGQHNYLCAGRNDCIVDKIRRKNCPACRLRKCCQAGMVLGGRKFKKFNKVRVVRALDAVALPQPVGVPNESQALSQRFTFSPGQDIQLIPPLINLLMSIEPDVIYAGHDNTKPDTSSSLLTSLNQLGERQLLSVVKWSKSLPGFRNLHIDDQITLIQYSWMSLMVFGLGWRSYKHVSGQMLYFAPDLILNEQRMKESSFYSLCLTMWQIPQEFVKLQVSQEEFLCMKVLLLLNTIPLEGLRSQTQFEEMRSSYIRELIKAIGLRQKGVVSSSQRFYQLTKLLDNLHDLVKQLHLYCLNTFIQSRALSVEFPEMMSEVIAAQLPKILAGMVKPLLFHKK
# Acetylcholinesterase (Homo sapiens), sequence (P22303 whole entry, looked up): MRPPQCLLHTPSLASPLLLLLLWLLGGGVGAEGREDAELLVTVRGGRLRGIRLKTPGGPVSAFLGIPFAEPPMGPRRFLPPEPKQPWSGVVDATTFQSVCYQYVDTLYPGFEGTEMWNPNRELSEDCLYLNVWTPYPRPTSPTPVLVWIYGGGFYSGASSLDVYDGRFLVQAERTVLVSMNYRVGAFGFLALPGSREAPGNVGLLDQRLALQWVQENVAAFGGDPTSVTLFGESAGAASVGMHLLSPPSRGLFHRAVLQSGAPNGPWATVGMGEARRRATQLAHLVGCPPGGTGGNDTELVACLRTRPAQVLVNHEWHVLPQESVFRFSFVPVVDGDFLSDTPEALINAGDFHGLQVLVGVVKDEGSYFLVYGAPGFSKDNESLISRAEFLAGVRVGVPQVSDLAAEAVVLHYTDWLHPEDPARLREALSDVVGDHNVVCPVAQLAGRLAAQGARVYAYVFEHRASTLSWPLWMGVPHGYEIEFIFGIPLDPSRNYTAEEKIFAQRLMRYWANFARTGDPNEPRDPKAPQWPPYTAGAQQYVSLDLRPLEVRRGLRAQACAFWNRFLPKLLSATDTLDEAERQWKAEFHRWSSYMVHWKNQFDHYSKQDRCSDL
# Nuclear receptor subfamily 1 group I member 2 (Rattus norvegicus), sequence (Q9R1A7 whole entry, looked up): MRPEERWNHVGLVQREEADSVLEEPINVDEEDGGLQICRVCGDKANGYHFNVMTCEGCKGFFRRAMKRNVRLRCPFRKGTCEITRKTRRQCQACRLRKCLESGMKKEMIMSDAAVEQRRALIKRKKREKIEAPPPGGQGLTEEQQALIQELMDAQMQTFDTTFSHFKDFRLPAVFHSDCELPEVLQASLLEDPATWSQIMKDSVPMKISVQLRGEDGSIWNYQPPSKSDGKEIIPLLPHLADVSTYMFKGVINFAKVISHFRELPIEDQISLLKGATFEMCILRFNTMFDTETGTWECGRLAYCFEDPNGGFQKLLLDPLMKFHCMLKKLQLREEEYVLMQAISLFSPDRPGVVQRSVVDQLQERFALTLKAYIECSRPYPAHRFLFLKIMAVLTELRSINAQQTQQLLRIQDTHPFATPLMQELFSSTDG
SMILES,Potency [1],Potency [2],Potency [3],Potency [4],Potency [5],Potency [6],outcome [7],outcome [8],Potency [9],Potency [10],Potency [11],Potency [12],Potency [13],Potency [14],Potency [15],Potency [16],Potency [17],max activation [18] [%],outcome [19],Potency [20]
CCCBr,inactive,inactive,inactive,inactive,inactive,inactive,inactive,inactive,inactive,inactive,inactive,inactive,inactive,inactive,,,,,,
Clc1ccc(Cl)c(Cl)c1,inactive,inactive,inactive,inactive,,inactive,inactive,inactive,inactive,inactive,inactive,inactive,,,inactive,inactive,inactive,,,
CCCC[N+]1(C)[C@@H]2CC(OC(=O)[C@H](CO)c3ccccc3)C[C@H]1[C@@H]1O[C@@H]12 (stereo partly drawn),inactive,inactive,inactive,inactive,,inactive,inactive,inactive,inactive,inactive,inactive,inactive,inactive,inactive,inactive,inactive,inactive,-0.805,inactive,inactive
COCc1cnc(C2=NC(C)(C(C)C)C(=O)N2)c(C(=O)O)c1 (stereo not drawn),inactive,inactive,inactive,inactive,,inactive,inactive,inactive,inactive,inactive,inactive,inactive,inactive,inactive,inactive,inactive,inactive,,,
O=C1c2ccccc2C(=O)N1SC(Cl)(Cl)Cl,inactive,inactive,inactive,inactive,inactive,,inactive,inactive,inactive,4.27 µM (active) and 5.45 µM (active),inactive,24.3 µM (active),6.03 µM (active),inactive,,33.3 µM (active),39.8 µM (active) and 17.2 µM (active),,,
CCSCc1ccccc1OC(=O)NC,inactive,inactive,inactive,inactive,inactive,inactive,inactive,inactive,inactive,inactive,inactive,inactive,inactive,10 µM (active),,,,,,
CC[N+]1(CCOC(=O)C(O)(c2ccccc2)c2ccccc2)CCCCC1,inactive,inactive,inactive,inactive,inactive,inactive,inactive,,inactive,inactive,inactive,inactive,inactive,inactive,inactive,,inactive,0.456,inactive,inactive
C=C(Cl)Cl,inactive,inactive,inactive,inactive,inactive,inactive,inactive,,inactive,,inactive,inactive,58 µM (active),inactive,inactive,,,,,
CCC1(C2=NCCN2)Cc2ccccc2O1 (stereo not drawn),inactive,inactive,inactive,inactive,inactive,inactive,inactive,inactive,inactive,inactive,inactive,inactive,inactive,inactive,,inactive,,,,
